# Source: PubChem BioAssay
# This is one part of a sample in which hits are shown more often than they occur.
# ALOX12 inh – Primary qHTS assay for inhibitors of human arachidonate 12S-lipoxygenase (ALOX12): Round 2. Polyunsaturated fatty acid lipoxygenase ALOX12 (Homo sapiens), P18054. purified 12hLO, xylenol orange hydroperoxide absorbance. Potency, µM (highest dose often 108 µM), for the others: top-dose activity change, negative = inhibition, hits mostly inhibitors. actives 1.1% (n = 580,000). AID 1671190, 2021; note: potency is the fitted concentration of half-maximal effect
# Target sequence (P18054 whole entry, looked up): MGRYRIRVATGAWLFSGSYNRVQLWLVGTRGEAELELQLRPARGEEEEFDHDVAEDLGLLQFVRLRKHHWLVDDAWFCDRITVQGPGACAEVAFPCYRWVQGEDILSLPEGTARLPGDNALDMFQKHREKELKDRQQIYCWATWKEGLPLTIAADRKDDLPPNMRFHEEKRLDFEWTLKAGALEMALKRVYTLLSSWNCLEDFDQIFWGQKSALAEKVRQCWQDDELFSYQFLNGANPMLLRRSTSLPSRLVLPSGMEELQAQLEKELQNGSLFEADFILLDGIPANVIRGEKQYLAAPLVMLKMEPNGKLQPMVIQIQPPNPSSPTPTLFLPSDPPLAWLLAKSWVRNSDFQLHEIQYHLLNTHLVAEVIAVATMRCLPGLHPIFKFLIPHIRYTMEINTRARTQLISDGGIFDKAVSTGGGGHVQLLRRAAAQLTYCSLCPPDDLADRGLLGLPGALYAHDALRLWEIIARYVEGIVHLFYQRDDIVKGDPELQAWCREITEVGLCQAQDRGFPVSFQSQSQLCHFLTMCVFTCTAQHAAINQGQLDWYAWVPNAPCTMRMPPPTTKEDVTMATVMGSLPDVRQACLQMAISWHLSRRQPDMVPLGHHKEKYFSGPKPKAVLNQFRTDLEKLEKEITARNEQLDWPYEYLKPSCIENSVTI
#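 Purified human 12hLO (150 nM final) in 25 mM Hepes, 0.01% Triton X-100, pH 7.0 was preincubated 15 min at room temperature with compound. Then 40 uM arachidonic acid was added, 30 min. Hydroperoxide was read by Fe-XO absorbance ratio 573/405 nm.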
# HT1080NT lethal – qHTS for induction of synthetic lethality in tumor cells producing 2HG: qHTS for the HT-1080-NT fibrosarcoma cell line. HT-1080-NT fibrosarcoma viability, CellTiter-Glo ATP luminescence, 48 h. actives 1.6% (n = 360,000). Potency, µM (top dose mostly 46.1 µM), for the others: top-dose activity, negative = less viability, hits mostly cytotoxic. AID 686970, 2013;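 note: NT is the 2HG producing partner of a matched IDH1 knockdown line; potency is the fitted concentration of half-maximal effect; 0% = DMSO-treated cells and -100% = media-only wells without cells; nearly all actives have a fitted effect of over 55% in size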
#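 A 48-hour cytotoxicity screen used HT-1080-NT cells plated 2 hours before compound delivery. ATP-based CellTiter-Glo luminescence measured viability, normalized to DMSO and no-cell controls.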
# IL-1B inflam inh – qHTS for Inhibitors of Inflammasome Signaling: IL-1-beta AlphaLISA Primary Screen. THP-1 LPS/ATP IL-1B secretion, AlphaLISA, 16 h; stronger effect = lower value. activity change, % at 57.5 µM. actives 4.7% (n = 360,000); in the data active = activity change below about -50%; inconclusive = mostly about -30% to -49%
#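 Secreted IL-1B measured by AlphaLISA bead assay after 16 h compound exposure of THP-1 cells; compounds (final up to 57.5 uM) added 1 h before LPS (250 ng/mL) and ATP (1.25 mM) stimulation; lower signal means less secretion.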
# DT40 TDP1 CPT – qHTS for Inhibitors of human tyrosyl-DNA phosphodiesterase 1 (TDP1): qHTS in cells in presence of CPT; AID 686979, 2013; actives 12% (n = 420,000); chicken DT40 Tdp1-/-;hTDP1 cells + 20 nM CPT, ATP luminescence, 48 h; Potency, µM (highest dose often 46.2 µM), for inactives: at the top dose activity change, negative = growth inhibition, hits mostly inhibitors; note: potency is the fitted concentration of half-maximal effect; nearly all actives have a fitted effect of over 55% in size
#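 Chicken DT40 Tdp1-/- cells complemented with human TDP1, 400 cells/well, exposed to compounds plus 20 nM camptothecin for at least 48 h at 37 C; viability read as ATP content by CellTiter-Glo luminescence.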
# HT1080 IDH1KD tx – qHTS for induction of synthetic lethality in tumor cells producing 2HG: qHTS for the HT-1080-IDH1KD cell line | actives 2% (n = 360,000) | Potency, µM (highest dose often 46.1 µM), for the others: at the highest dose activity, negative = toxicity, usual class: cytotoxic | HT-1080 IDH1 knockdown viability, ATP luminescence, 48 h;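 note: potency is the fitted concentration of half-maximal effect; 0% = DMSO wells and -100% = cell-free medium wells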
#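 Viability of IDH1-knockdown HT-1080 fibrosarcoma cells was assessed by CellTiter-Glo after 48 h at 37 °C with titrated compound; concentration-effect curves were classified by fit quality and response size.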
# DT40 TDP1 no CPT – qHTS for Inhibitors of human tyrosyl-DNA phosphodiesterase 1 (TDP1): qHTS in cells in absence of CPT. AID 686978, 2013. actives 15% (n = 420,000). DT40 Tdp1-/- hTDP1 cells, no CPT, ATP luminescence, 48 h. Potency, µM (doses to about 46.2 µM), without a hit: top-dose activity change, negative = growth inhibition, actives largely listed as inhibitors; note: potency is the fitted concentration of half-maximal effect; nearly all actives have a fitted effect of over 55% in size
#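 Growth of hTDP1-complemented DT40 Tdp1-knockout cells is measured by ATP luminescence after at least 48 hr compound exposure at 37 °C, with DMSO substituting for the 20 nM CPT used in the parallel screen.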
# * hit, by the source's call; ? = inconclusive; . = not tested or not shown; [ ] = another dose, or the depositor's remark. Unless noted, calls come from the whole dose curve; as a rule, active = well fitted curve in the direction sought with a large enough effect; inconclusive = small, poorly fitted or top-dose-only effect, or another doubt; inactive = no such curve, though single readings can be large; an effect the other way counts as inactive or inconclusive. Unless noted, % is set by controls: 0 for no effect and ±100 for the full control effect.
SMILES,ALOX12 inh,HT1080NT lethal,IL-1B inflam inh,DT40 TDP1 CPT,HT1080 IDH1KD tx,DT40 TDP1 no CPT
Cc1cccc(C(=O)N2CCc3cc(CNC(=O)CCc4ccccc4)ccc32)c1,-22.2%,.,.,14.6µM*,.,13µM*
COc1ccc(/C=c2\sc3nc(=O)c(C)nn3c2=O)c(OC)c1,2.8%,8.7%,4.8,6.5%,3.4%,-11.4%
COc1ccc(NC(=O)c2sc(=O)n(Cc3ccc(F)c(Cl)c3)c2C)cc1OC,4.2%,-11.6%,-6.0,23.1µM*,?,10.3µM*
CCCCn1cc2c(c1-c1ccccc1Br)c(=O)n(C)c(=O)n2C,?,.,.,23.1µM*,.,16.4µM*
Cc1ccc(Cn2ncc3c(N4CCN(C5CCCC5)CC4)ncnc32)cc1,-8.3%,4.0%,12.4,?,3.4%,-26.3%
CC(C)NCCOc1cccc(Br)c1,-16.1%,-7.0%,-8.8,-12.7%,2.5%,-16.3%
CCOC(=O)c1ccc(NC(=O)N2Cc3[nH]cnc3C[C@H]2c2nc(C(C)C)no2)cc1,43.3%[176 µM],.,.,.,.,.
CCc1ccc(OCC(=O)NC(NC(=S)Nc2ccc(C)cc2C)C(Cl)(Cl)Cl)cc1 (stereo not drawn),?,?,-16.5,?,?,23.1µM*
CCOCCNc1nccc(C2(c3ccccc3Cl)CCNCC2)n1,4.2%,.,.,.,.,.
COc1ccc(/C=N/NC(=O)c2cccnc2)cc1CSc1nc2ccccc2s1,29.1%,?,6.7,3.66µM*,?,2.91µM*
COc1ccccc1CN(C)CC(=O)NC1CCCc2ccccc21 (stereo not drawn),4.1%,-7.2%,4.4,14.6µM*,-19.1%,?
CC1CC(C)CN(C(=O)COC(=O)c2ccc3c(c2)OCO3)C1 (stereo not drawn),0.0%,1.9%,-4.9,-4.2%,-0.1%,-10.2%
Cc1ccc(NC(=O)c2ccc(Nc3ccccc3F)nc2)cc1,-7.7%,-9.9%,-4.0,?,-1.1%,?
CN(C)C(=O)c1ccc(NC(=O)c2ccccc2CSc2nc3ccccc3o2)cc1,5.2%,.,.,.,.,.
O=C(CCCN1C(=O)/C(=C/c2cccc(Br)c2)SC1=S)Nc1cccnc1,0.5%,?,-89.6*,?,?,16.4µM*
CCCN(CC(=O)Nc1cc(Cl)cc(Cl)c1)CC(=O)Nc1ccc(F)c(F)c1F,-15.5%,?,-97.3*,?,?,23.1µM*
O=C1Nc2ccccc2Oc2cc([N+](=O)[O-])cc(Oc3ccccc3)c21,1.3%,-0.7%,8.0,?,-11.8%,?
CCN1CCCC1CNC(=O)CC(C)(C)C (stereo not drawn),1.4%,.,.,.,.,.
CCn1c(-c2cc3c(C(F)(F)F)nn(C)c3s2)n[nH]c1=S,10µM*,-4.2%,-5.9,-6.9%,-0.4%,-2.5%
CN(C)Cc1ccccc1-c1nc(NCc2cccs2)c2ccccc2n1,-1.1%,.,.,20.6µM*,.,20.6µM*
COC(=O)c1cc(C(=O)c2c(C)cc3ccccn23)cc([N+](=O)[O-])c1,?,16.4µM*,34.2,8.2µM*,?,11.6µM*
